Laboratory results from PubChem BioAssay (EPA / NIEHS).
Results filed as inconclusive are left out. Some structures have more than one record in an assay (separate samples or runs), and their calls can disagree. Calls of active or inactive are those of the source. How the source made its calls: active means hit-call score of the fitted dose curve at least 0.9, where 1 is the maximum; inconclusive means response in the unintended direction; inactive means score below 0.9.

Assay: TOX21_p53_BLA_p5_viability: Viability Assessment in the Tox21 HCT-116 p53 Agonism Beta-lactamase Assay, Phase 5 (AID 2283600)
Description: TOX21_p53_BLA_p5 is a cell-based, single-readout assay that uses HCT116, a human intestinal cell line, […] in a 1536-well plate.TOX21_p53_BLA_p5_viability is an assay readout measuring cellular ATP content and detected with CellTiter-Glo Luciferase-coupled ATP quantitation.TOX21_p53_BLA_p5_viability used a type of viability reporter where loss-of-signal activity can be used to understand changes in the cell viability. Furthermore, this assay endpoint can be referred to as a secondary readout, because this assay has produced multiple assay endpoints where this one serves a viability function. To generalize the intended target to other relatable targets, this assay endpoint is annotated to the cell cycle intended target family, where the subfamily is cytotoxicity.
Thawing Method: Place 14 mL of pre-warmed thaw medium into a 15 mL of conical tub. Remove the vial of cells to be thawed from liquid nitrogen and thaw rapidly by placing at 37C in a water bath with gentle agitation for 1-2 minutes. Decontaminate the vial by wiping with 70% ethanol before opening in a biological safety cabinet. Transfer the vial contents drop-wise into 14 mL of thaw medium in a sterile 15-mL conical tub. Centrifuge cells at 900 rpm for 4 minutes and resuspend in thaw medium. Transfer contents to the T75 tissue culture flask containing Thaw Medium and place flask in a humidified 37C/5% CO2 incubator. Switch to growth medium at first passage.Propagation Method: Aspirate medium, rinse once in DPBS, add 0.25% Trypsin/EDTA and swirl to coat the cell evenly. Add an equal volume of Growth Medium to inactivate Trypsin after 2-3 minutes incubation at 37C. Centrifuge cells at 900 rpm for 4 minutes and resuspend in growth medium. Cell should be passage or fed at least twice a week.Assay Protocol: Harvest cells from culture in growth medium and resuspend in assay medium. 2.2 Dispense 4000 cells/5 uL/well into 1536-well black/clear bottom plates using a Multidrop dispenser. After the cells were incubated at 37C for 5 hours, 23 nL of compounds dissolved in DMSO were transferred to the assay plate by a PinTool resulting in a 217-fold dilution. Incubate the plates for 16 hours at 37C, 5% CO2. Add 1 uL of 6X LiveBLAzer FRET B/G (CCF4-AM) Substrate Mixture to each well using a BioRAPTR dispenser and incubate the plates at room temperature for 2 hours. Measure fluorescence intensity at 460 and 530 nm emission and 405 nm excitation by an Envision detector. Data is expressed as the ratio of 460nm/530nm emissions. Add 4 uL of Cell-titer Glo to each well using BioRAPTR and incubate the plates at room temperature for […]. For cell viability readout that measures cytotoxicity, 4 ul/well of CellTiter-Glo reagent was added into the assay plates using a Flying Reagent Dispenser. After 30 min incubation at room temperature, the luminescence intensity in the plates was measured using a ViewLux plate reader.

Row | SMILES | outcome | AC50
1 | Cc1nc2sccn2c(=O)c1CCN1CCC(=C(c2ccc(F)cc2)c2ccc(F)cc2)CC1 | inactive | –
2 | COC(=O)c1ccccc1 | inactive | –
3 | O=C(O)CCCCCC(=O)O | inactive | –
4 | O=C(Oc1ccccc1)Oc1ccccc1 | inactive | –
5 | COc1ccc(C)cc1 | inactive | –
6 | C=C(C)C(=O)OCCCCCC | inactive | –
7 | Cc1nc2n(c(=O)c1CCN1CCC(c3noc4cc(F)ccc34)CC1)CCC[C@H]2O | inactive | –
8 | COc1ccc(-c2ccc3cc(C(=O)O)ccc3c2)cc1C12CC3CC(CC(C3)C1)C2 | inactive | –
9 | CC(C)(C)OCC1CO1 (stereo not given) | inactive | –
10 | C[C@@H]1CC[C@H]2C(C)(C)[C@H]3C[C@@]12CC[C@@]3(C)O | inactive | –
11 | O=C(NCCNCC(O)COc1ccc(O)cc1)N1CCOCC1 (stereo not given) | inactive | –
12 | CC(=O)O[C@H]1C[C@@H]2CC[C@@H]3[C@H](CC[C@@]4(C)[C@H]3C[C@H](N3CC[N+](C)(C)CC3)[C@@H]4OC(C)=O)[C@@]2(C)C[C@@H]1N1CC[N+](C)(C)CC1 | inactive | –
13 | CC(=O)c1ccc2c(c1)N(CCCN1CCC(CCO)CC1)c1ccccc1S2 | inactive | –
14 | CN(CCO)CC(O)Cn1cnc2c1c(=O)n(C)c(=O)n2C (stereo not given) (tested in a mixture with another compound) | inactive | –
15 | COc1ccccc1OCCNCC(O)COc1cccc2[nH]c3ccccc3c12 (stereo not given) | inactive | –
16 | O=S(=O)(O)c1ccc(O)cc1 | inactive | –
17 | OCc1ccccc1O | inactive | –
18 | CCC(=O)OC | inactive | –
19 | C=C(C)C(=O)OCC(C)(C)COC(=O)C(=C)C | inactive | –
20 | Oc1ccc(Sc2ccc(O)cc2)cc1 | inactive | –

Row | SMILES | outcome | AC50
21 | FC(F)OC(Cl)C(F)(F)F (stereo not given) | inactive | –
22 | Cn1cnc2c(F)c(Nc3ccc(Br)cc3Cl)c(C(=O)NOCCO)cc21 | inactive | –
23 | CC(C(=O)O)c1ccc(C2CCCCC2)c2ccccc12 (stereo not given) | inactive | –
24 | c1ccc([C@H]2CN3CCSC3=N2)cc1 | inactive | –
25 | Brc1cc(Oc2cc(Br)c(Br)c(Br)c2Br)c(Br)c(Br)c1Br | inactive | –
26 | O=C(c1ccccc1)c1cccc(O)c1 | inactive | –
27 | OCCN1CCN(CCCN2c3ccccc3C=Cc3ccccc32)CC1 | inactive | –
28 | C[C@H](CCC(=O)O)[C@H]1CC[C@H]2[C@@H]3CC[C@@H]4C[C@H](O)CC[C@]4(C)[C@H]3C[C@H](O)[C@]12C | inactive | 84.4 µM (active)
29 | CCCCOCCOCCOCCCC | inactive | –
30 | Cc1cc(O)c2c(c1)O[C@@]1(C)CC[C@H]3C(C)(C)CCCC34CO[C@@H]2[C@H]41 (stereo not given in full) | – | 20.8 µM (active)
31 | CC(C)COC(=O)COc1cc(Cl)c(Cl)cc1Cl | inactive | –
32 | CC[C@H](C)COC(=O)/C=C/c1ccc(N=Cc2ccc(OC)cc2)cc1 | inactive | –
33 | CCC(C)=NO[Si](C)(ON=C(C)CC)ON=C(C)CC | inactive | –
34 | Cc1c(C)c2c(c(C)c1OC(=O)CCC(=O)OCCO)CCC(C)(CCCC(C)CCCC(C)CCCC(C)C)O2 (stereo not given) | – | 13.3 µM (active)
35 | CO/N=C(\C(=O)N[C@@H]1C(=O)N2C(C(=O)O)=C(COC(C)=O)CS[C@H]12)c1csc(N)n1 (stereo in doubt) | inactive | –
36 | C/C=C(\C)C=O | inactive | –
37 | CCOC(=O)C(C)C(C)=O (stereo not given) | inactive | –
38 | C[C@@H]1CN(CCCn2c3ccccc3c3ccccc32)C[C@H](C)N1 | inactive | –
39 | CC(=O)OC(C)(C)Cc1ccccc1 | inactive | –
